Data: ChEMBL document CHEMBL1157539, “Thousands of chemical starting points for antimalarial lead identification” (Nature, 2010)
Where “and” joins values, the source holds several entries; their conditions need not be identical. Equal values may be shown once.

What was measured:
Type in all cases: functional
[1] = tested on: Plasmodium falciparum; assay: GSK_TCMDC: Inhibition of Plasmodium falciparum 3D7 in whole red blood cells, using parasite LDH activity as an index of growth. Test compounds present at 2uM
[2] = tested on: Plasmodium falciparum; assay: GSK_TCMDC: Inhibition of Plasmodium falciparum Dd2 in whole red blood cells, using parasite LDH activity as an index of growth. Test compounds present at 2uM
[3] = tested on: HepG2; assay: GSK_TCMDC: Percent inhibition of human HepG2 cell line. Test compounds present at 10uM.

| Structure (SMILES) | Inhibition [1] | Inhibition [2] | Inhibition [3] |
| --- | --- | --- | --- |
| Cl.OC(CNC1CCCCCCC1)c1ccc(Cl)c(Cl)c1 (stereo not drawn) | 100% | 99% | 17% |
| COc1ccc(-c2ccccc2)cc1NC(=S)NC1CCC(CN2CCC(c3c[nH]c4ccccc34)CC2)CC1 (stereo not drawn) | 100% | 98% and 95% | 27% and 51% |
| O=C(NC1CCC(CN2CCC(c3c[nH]c4ccccc34)CC2)CC1)c1cc(-c2ccc(F)cc2F)ccc1O (stereo not drawn) | 100% | 100% | 30% |
| CN(c1cc(NC(=O)c2ccc(F)cc2)ccn1)C1CCN(Cc2ccc(C#N)cc2)CC1.O=C(O)C(F)(F)F | 87% | 54% | 13% |
| CC(Cc1ccc(OCCCCOc2ccccc2)cc1)NCCCc1nc2ccccc2[nH]1 (stereo not drawn) | 97% | 67% | 99% |
| C#CCN1CCC2=C(C1)c1c(O)cc(C(C)CCCc3ccc(F)cc3)cc1OC2(C)C (stereo not drawn) | 98% | 90% | 1% |
| Cc1[nH]c2cc(F)ccc2c1C1=CCN(CCCCC2(C)C(=O)Nc3ccccc32)CC1 (stereo not drawn) | 93% | 90% | 13% |
| COc1cccc(C2(NC[C@@H](O)[C@H](Cc3ccccc3)NC(=O)c3ccccc3)CCCCC2)c1 | 97% | 67% | 14% |
| O=C(/C=C/c1ccc(Cl)cc1Cl)NC1CCC(CN2CCC(c3c[nH]c4ccccc34)CC2)CC1 (stereo not drawn) | 100% | 79% | 37% |
| CC[C@H]1CN2CCc3cc(OC)c(OC)cc3[C@@H]2C[C@@H]1C[C@H]1NCCc2c1cc(OC)c(O)c2Cl | 100% | 100% | 51% |
| CCOC(=O)c1c(C)n(C2CCCCCC2)c2cc(Br)c(O)cc12 | 87% | 45% | 0% |
| CC(=O)C1(c2ccccc2)CCN(CCC2(c3ccc(Cl)c(Cl)c3)CN(C(=O)CC(C)C)CCO2)CC1 (stereo not drawn) | 92% | 94% | 7% |
| COC(=O)c1ccc(CC(C)NCC(O)c2cccc(OCc3ccccc3)c2)cc1.Cl (stereo not drawn) | 86% | 37% | 11% |
| COc1ccc(C=CC(=O)NC2CCC(CN3CCC(c4c[nH]c5ccccc45)CC3)CC2)cc1OC (stereo not drawn) | 100% | 85% and 72% | 14% and 15% |
| Cc1[nH]c2ccccc2c1C1=CCN(CCN2CCCc3c(Br)cccc3C2=O)CC1 | 95% | 90% | 10% |
| CCCCCc1cc(O)c2c(c1)OC(C)(C)c1ccncc1-2.Cl | 99% | 57% | 0% |
| Cc1cc(C2CCCCN2C)ccc1-c1ccc(C(=O)N2CCc3cc4c(cc32)C2(CCN(C)CC2)CO4)cc1.Cl (stereo not drawn) | 95% | 94% | 37% |
| O=c1n[n+](C2CCCCC2)[n-]o1 | 91% | 82% | 0% |
| COC(=O)c1ccc(CC(C)NCC(O)c2cccc(C(F)(F)F)c2)c(OC)c1 (stereo not drawn) | 100% | 98% | 5% |
| FC(F)(F)c1cccc(N2CCC(CN3CCC(c4c[nH]c5ccccc45)CC3)CC2)n1.O=C(O)C(F)(F)F | 84% | 10% | 41% |
| CN(C)CCCn1cc(C(=O)OC2CC3CCC(C2)N3C)c2cc(-c3ccccc3)ccc21.Cl (stereo not drawn) | 97% | 96% | 97% |

| Structure (SMILES) | Inhibition [1] | Inhibition [2] | Inhibition [3] |
| --- | --- | --- | --- |
| O=C(C=Cc1ccc(F)c(Br)c1)NC1CCC(CN2CCC(c3c[nH]c4ccccc34)CC2)CC1 (stereo not drawn) | 100% | 67% and 50% | 28% and 39% |
| CC(Cc1ccc(C(C)(C)C)cc1)NCC(O)c1ccccc1.Cl (stereo not drawn) | 94% | 89% | 5% |
| Cc1c(C(=O)NC2CCC(CN3CCC(c4c[nH]c5ccccc45)CC3)CC2)cnn1-c1c(Cl)cc(Cl)cc1Cl (stereo not drawn) | 100% | 97% | 53% |
| CCOC(C(=O)OCC1CCCN(C)C1)(c1ccccc1)c1ccccc1 (stereo not drawn) | 98% | 3% | 13% |
| Br.COc1ccc(CC(C)NCC(O)c2cccc(C(F)(F)F)c2)cc1F (stereo not drawn) | 91% | 65% | 0% |
| C/C=C1\CN2CC[C@H]1C[C@@H]2[C@@H](O)c1ccnc2ccc(O)cc12 | 98% | 0% | 0% |
| CNC(=O)c1ccc2[nH]cc(C3CCN(CC4CCN(C(=O)/C=C/c5ccc(Cl)c(Cl)c5)CC4)CC3)c2c1 | 100% | 88% | 3% |
| CCCc1c(C(=O)NC2CCC(CN3CCC(c4c[nH]c5ccccc45)CC3)CC2)cnn1-c1ccc(Cl)cc1 (stereo not drawn) | 90% | 37% | 53% |
| CC(Cc1ccc(OC2CCCCC2)cc1)NCC(O)c1cccc(Cl)c1.Cl (stereo not drawn) | 99% | 99% | 66% |
| CN(c1ccnc(Nc2ccc(CS(C)(=O)=O)cc2)n1)C1CCN(Cc2ccccc2)CC1 | 83% | 9% | 10% |
| C[C@H](Cc1ccc(OCCCCCCOc2ccccc2)cc1)NC[C@H](O)c1cccc(Cl)c1.Cl | 93% | 99% | 21% |
| CCOC(=O)c1c(CN2CCN(C)CC2)n(Cc2ccccc2)c2cc(Br)c(O)cc12 | 100% | 46% | 11% |
| c1ccc(C(OCCC2CCN(Cc3cccnc3)CC2)c2ccccc2)cc1 | 99% | 98% | 12% |
| O=C(/C=C/c1ccc(Cl)c(Cl)c1)NCCC1CCC(N2CCC(c3c[nH]c4ccc(O)cc34)CC2)CC1 (stereo not drawn) | 100% | 3% | 19% |
| CC[C@H]1CN2CC[C@H]1C[C@H]2[C@H](O)c1cc(-c2cccc(C)c2)nc2ccc(OC)cc12.Cl | 100% | 100% | 15% |
| CS(=O)(=O)Nc1ccc2[nH]cc(C3CCN(CC4CCC(NC(=O)/C=C/c5ccc(Cl)c(Cl)c5)CC4)CC3)c2c1 (stereo not drawn) | 100% | 86% | 22% |
| Cl.N=c1c2c(n(Cc3ccc(Cl)cc3Cl)c3c1CCC3)CCCC2 | 94% | 73% | 0% |
| Cc1cc(C)c(CC(C)NCC(O)c2cccc(C(F)(F)F)c2)c(C)c1.Cl (stereo not drawn) | 100% | 99% | 0% |
| COc1cccc(CN2CCC(CCOC(c3ccccc3)c3ccc(Cl)cc3)CC2)c1O (stereo not drawn) | 99% | 100% | 22% |
| Cc1[nH]c2ccc(O)cc2c1C1CCN(CC2CCC(NC(=O)/C=C/c3c(Cl)cccc3Cl)CC2)CC1 (stereo not drawn) | 100% | 93% | 25% |
| COc1cccc(C(=O)C2CC2CN2CC=C(c3c[nH]c4cccc(Br)c34)CC2)c1 (stereo not drawn) | 96% | 85% | 22% |

| Structure (SMILES) | Inhibition [1] | Inhibition [2] | Inhibition [3] |
| --- | --- | --- | --- |
| O=C(C=Cc1ccc(F)c(Br)c1)N1CCC(CN2CCC(c3c[nH]c4ccccc34)CC2)CC1 | 100% | 9% | 39% |
| C=C[C@H]1CN2CC[C@H]1C[C@H]2[C@H](O)c1cc(-c2ccc(Cl)cc2)nc2ccc(OC)cc12.Cl | 99% | 98% | 38% |
| COc1cc(C(=O)NC2CCC(CN3CCC(c4c[nH]c5ccccc45)CC3)CC2)cc(Cl)n1 (stereo not drawn) | 99% | 45% | 33% |
| CN1C(=O)OC[C@@H]1Cc1ccc2[nH]cc(C3=CCN(Cc4ccccc4)CC3)c2c1 | 86% | 66% | 4% |
| CCOC(C(=O)OCCN(C(C)C)C(C)C)(c1ccccc1)c1ccccc1 | 97% | 4% | 4% |
| Br.CC[C@H]1CN2CC[C@H]1C[C@H]2[C@H](O)c1ccnc2ccc(C#N)cc12 | 100% | 55% | 0% |
| CC[C@H]1CN2CC[C@@H]1C[C@H]2[C@H](O)c1cc(-c2c(C)noc2C)nc2ccc(OC)cc12.Cl | 100% | 98% | 4% |
| CN1CC=C(c2c[nH]c3ccc(OC(=O)c4ccccc4)cc23)C1 | 96% | 97% | 12% |
| CNCCN(C)C(=O)Oc1c(Br)c(C)nc(C)c1-c1ccc(Oc2ccc(OC(F)(F)F)cc2)cc1.Cl | 98% | 98% | 19% |
| CC1=C(C(=O)NC2CCC(CN3CCC(c4c[nH]c5ccccc45)CC3)CC2)Cc2ccccc21 (stereo not drawn) | 97% and 99% | 15% and 24% | 41% and 37% |
| CC(Cc1ccc(NC(=O)[C@H](C)NCCc2cccc(Cl)c2)cc1)NCCc1cccc(Cl)c1.Cl (stereo partly drawn) | 100% | 54% | 99% |
| COC(C(=O)OCCC1CCCN1C)(c1ccccc1)c1ccccc1 (stereo not drawn) | 98% | 9% | 6% |
| CC(Cc1ccc(SC(C)C)cc1)NCC(O)c1cccc(Cl)c1.Cl (stereo not drawn) | 99% | 97% | 5% |
| CC[C@H]1CN2CC[C@@H]1C[C@H]2[C@H](O)c1cc[n+]([O-])c2ccc(OC)cc12 | 95% | 1% | 0% |
| OC(CNC12CC3CC(CC(C3)C1)C2)c1cccc(C(F)(F)F)c1 (stereo not drawn) | 97% | 98% | 16% |
| O=C(CCc1ccco1)NC1CCN(CC2(c3ccc(Cl)cc3)CCC2)CC1 | 99% | 67% | 0% |
| CN(Cc1ccccc1)C1CCN(CCc2c[nH]c3ccc(F)cc23)CC1.O=C(O)C(F)(F)F | 100% | 91% | 28% |
| Br.COc1ccc(C[C@@H](C)NC[C@H](O)c2cccc(Cl)c2)cc1F | 88% | 76% | 2% |
| COCCNCc1cccc(-c2ccccc2CN(C(=O)Nc2ccccc2)C2CCN(Cc3ccccc3)CC2)c1.O=C(O)C(F)(F)F | 96% | 51% | 30% |
